For 40 compounds, Potency results are on record in PubChem BioAssay (NCATS).

The source made the active and inactive calls. Calls come from the whole dose curve.

This experiment can be described thus: Cell Proliferation Assay Versus the ED40515 IL2 Independent ATL cell lines (AID 1053194). To be noted: ED40515 IL2-independent ATL cells. The source says: Adult T-cell leukemia (ATL) develops in individuals infected with human T-cell lymphotropic virus-1 (HTLV-1). Clinically, ATL is subclassified into four subtypes: smoldering, chronic, lymphomatous, and acute. Two autocrine loops (IL-2/IL-2Ralpha and IL-15/IL-15Ralpha) and one paracrine stimulation loop that involves IL-9 expression by ATL cells and IL-9Ralpha expression on monocytes are required to maintain viability and proliferation in the smoldering and chronic forms of the disease. These assays examined the differential response profiles for the MIPE library of approved and investigational drugs versus an IL2 dependent and independent matched ATL cell line, with the current submission examining the differential response profiles for drugs on an IL2 independent matched ATL cell line
Plate log growing ED40515 -IL2 cells: 1000cells/ well in 5uL phenol red free RPMI +5% FBS +1x p/s, Glutamine using 1536 well white griener tissue culture plates and multidrop cassette acoustic dispensing Columns 1 and 3 DMSO Columns 2 and 4, 9.2 uM Bortezomib Incubate 48 hours for celltiter glo 37C with 5%CO2 and 95% humidity with low evaporation lids Dispense 3 uL per well of cell titer glo with multidrop Incubate for 15 minutes at RT Read on VL/2 using Luminesence Wheel (Filter A)
As to `CCC(C)n1ncn(-c2ccc(N3CCN(c4ccc(OC[C@H]5CO[C@](Cn6cncn6)(c6ccc(Cl)cc6Cl)O5)cc4)CC3)cc2)c1=O` (stereo not given in full), the Potency is 10.5 µM (active).

With `Cc1c(C)c2c(c(C)c1O)CCC(C)(COc1ccc(CC3SC(=O)NC3=O)cc1)O2` (stereo not given), the Potency was 37.2 µM (active).

Take `CC1(C)SCCN(S(=O)(=O)c2ccc(OCC#CCO)cc2)[C@@H]1C(=O)NO`: the Potency was 37.2 µM (active).

With `CCCc1nc2c(C)cc(-c3nc4ccccc4n3C)cc2n1Cc1ccc(-c2ccccc2C(=O)O)cc1`, the Potency is 37.2 µM (active).

On to `O=S(=O)(N=Cc1c(O)ccc2ccccc12)c1cccs1`, for which the Potency was 26.4 µM (active).

For the compound `CCOc1ccn(-c2ccc(F)cc2)c(=O)c1C(=O)Nc1ccc(Oc2ccnc(N)c2Cl)c(F)c1`, the Potency was 23.5 µM (active).

`Cc1ccccc1C(C(=O)NC1CCCC1)N(C(=O)Cn1cnc2ccccc21)c1cccc(F)c1` (stereo not given): the Potency was 20.9 µM (active).

Regarding `C[C@@H]1CN(Cc2ccc(F)cc2)[C@@H](C)CN1C(=O)c1cc2c(C(=O)C(=O)N(C)C)cn(C)c2cc1Cl`, the Potency was 37.2 µM (active).

Turning to `CCOc1cc(C=C2C(=O)N(c3ccccc3)N=C2C)cc(Cl)c1OCC(=O)OC`, the Potency is 29.6 µM (active).

`Nc1ncnc2nc(-c3ccc(N4CCOCC4)nc3)cc(-c3cccc(Br)c3)c12`: the Potency was 29.6 µM (active).

For the compound `C[C@]12CC[C@H](O)CC1=CC[C@@H]1[C@H]2CC[C@]2(C)C(c3cccnc3)=CC[C@H]12`, the Potency is 26.4 µM (active).

As for `CC(C)(Sc1ccc(CCN(CCCCC2CCCCC2)C(=O)NC2CCCCC2)cc1)C(=O)O`, the Potency is 33.2 µM (active).

Take `COc1nc(-c2ccc3c(c2)OCO3)n(-c2ccc(NC(=O)CSc3ccccc3)cc2)n1`: the Potency is 23.5 µM (active).

In the case of `CC(C)c1onc(-c2c(Cl)cccc2Cl)c1COc1ccc(/C=C/c2cccc(C(=O)O)c2)c(Cl)c1`, the Potency is 33.2 µM (active).

`CC(C)OC(=O)C1=CN(C(=O)c2ccc(F)c(F)c2)CC(C)(C)c2c1[nH]c1ccccc21`: the Potency is 11.8 µM (active).

In the case of `O=C(NOC[C@H](O)CO)c1ccc(F)c(F)c1Nc1ccc(I)cc1F`, the Potency is 33.2 µM (active).

Consider `COc1ccc(-c2ccc3c(N4CCOC[C@H]4C)nc(N4CCOC[C@H]4C)nc3n2)cc1CO`, for which the Potency was 0.0083 µM (active).

For `CCc1cc(Nc2nccc(-c3c(-c4ccc(OC)c(C(=O)Nc5c(F)cccc5F)c4)nc4ccccn34)n2)c(OC)cc1N1CCC(N2CCN(S(C)(=O)=O)CC2)CC1`, the Potency is 4.69 µM (active).

Consider `CC(C)(N)C(=O)N[C@H](COCc1ccccc1)C(=O)N1CCC2(CC1)CN(S(C)(=O)=O)c1ccccc12`, for which the Potency was 7.43 µM (active).

With `COc1ccc(CCN2CCN(CCCc3ccccc3)CC2)cc1OC`, the Potency was 7.43 µM (active).

Regarding `c1ccc(-c2nn3c(c2-c2ccnc4cc(OCCN5CCOCC5)ccc24)CCC3)nc1`, the Potency was 26.4 µM (active).

For the compound `CC(C)C[C@H](NC(=O)[C@@H](O)[C@H](N)Cc1ccccc1)C(=O)O`, the Potency was 6.62 µM (active).

On to `CCCCCCCc1ccc(CCc2cccc(O)c2C(=O)O)cc1`, for which the Potency was 16.6 µM (active).

For the compound `COCCNCCCn1c(C(=O)CF)c(-c2ccc(C)cc2)c2c(N)ncnc21`, the Potency is 9.35 µM (active).

Turning to `S=C(NCc1ccc2c(c1)OCO2)N1CCN(c2ncnc3c2oc2ccccc23)CC1`, the Potency was 3.32 µM (active).

Consider `CCN(CC)CCCC(C)Nc1nc(C)cc(Nc2ccc3nc(C)cc(N)c3c2)n1` (stereo not given), for which the Potency was 26.4 µM (active).

For `Cc1csc(NC(=O)c2sc3nc4c(c(C(F)(F)F)c3c2N)CCC4)n1`, the Potency is 26.4 µM (active).

As to `Cn1c(=O)c(F)c(Nc2ccc(I)cc2F)c2c(=O)n(C[C@@H](O)CO)cnc21`, the Potency is 26.4 µM (active).

For the compound `NC(=O)c1ccc(-c2nc(-c3ccc4c(c3)OCCO4)c(-c3ccccn3)[nH]2)cc1`, the Potency is 20.9 µM (active).

For the compound `Clc1ccc(Nc2nnc(Cc3ccncc3)c3ccccc23)cc1`, the Potency is 33.2 µM (active).

As to `Cc1cc([C@@H](C)Nc2ccccc2C(=O)O)c2nc(N3CCOCC3)cc(=O)n2c1`, the Potency was 20.9 µM (active).

Turning to `CC[C@@H](C)[C@H](NC(=O)[C@H](CC1CCCCC1)NC(=O)c1ccno1)C(=O)N1CCC2(CCc3ccccc32)CC1`, the Potency is 10.5 µM (active).

As to `CCn1c(-c2nonc2N)nc2c(C#CC(C)(C)O)ncc(OC[C@H]3CCCNC3)c21`, the Potency is 33.2 µM (active).

For the compound `CCCn1c(=O)c2[nH]c(C34CC5CC3C[C@@H](C5)C4)nc2n(CCC)c1=O`, the Potency was 18.7 µM (active).

As to `O=C(Nc1nc2ccccc2n1CCN1CCOCC1)c1cccc([N+](=O)[O-])c1`, the Potency was 18.7 µM (active).

Regarding `O=C1CCCC2=C1C(c1[nH]ncc1Cl)N=C(Nc1nc3ccccc3o1)N2` (stereo not given), the Potency was 16.6 µM (active).

As for `CC(=O)NC(C)c1ccc(Oc2ccc(OC(C)C)cc2)cc1` (stereo not given), the Potency was 10.5 µM (active).

Turning to `OC(CN1CCC(Cc2ccc(F)cc2)CC1)c1ccc(Cl)cc1` (stereo not given), the Potency is 26.4 µM (active).

As for `C[C@]1(c2nc3c(C(N)=O)cccc3[nH]2)CCCN1`, the Potency is 16.6 µM (active).

For `Oc1cccc(-c2nc(N3CCOCC3)c3oc4ncccc4c3n2)c1`, the Potency was 1.32 µM (active).
